Compound activity (PubChem)
Anthrax LF inh2 = inhibitors of Bacillus anthracis lethal factor protease. inhibition, % at 10 µM. multiplex microsphere protease cleavage assay, LF. P15917. 360,000 compounds, 0.12% hits; also: plate controls were buffer without enzyme for full effect and enzyme alone for no effect
Target sequence (P15917 whole entry, looked up): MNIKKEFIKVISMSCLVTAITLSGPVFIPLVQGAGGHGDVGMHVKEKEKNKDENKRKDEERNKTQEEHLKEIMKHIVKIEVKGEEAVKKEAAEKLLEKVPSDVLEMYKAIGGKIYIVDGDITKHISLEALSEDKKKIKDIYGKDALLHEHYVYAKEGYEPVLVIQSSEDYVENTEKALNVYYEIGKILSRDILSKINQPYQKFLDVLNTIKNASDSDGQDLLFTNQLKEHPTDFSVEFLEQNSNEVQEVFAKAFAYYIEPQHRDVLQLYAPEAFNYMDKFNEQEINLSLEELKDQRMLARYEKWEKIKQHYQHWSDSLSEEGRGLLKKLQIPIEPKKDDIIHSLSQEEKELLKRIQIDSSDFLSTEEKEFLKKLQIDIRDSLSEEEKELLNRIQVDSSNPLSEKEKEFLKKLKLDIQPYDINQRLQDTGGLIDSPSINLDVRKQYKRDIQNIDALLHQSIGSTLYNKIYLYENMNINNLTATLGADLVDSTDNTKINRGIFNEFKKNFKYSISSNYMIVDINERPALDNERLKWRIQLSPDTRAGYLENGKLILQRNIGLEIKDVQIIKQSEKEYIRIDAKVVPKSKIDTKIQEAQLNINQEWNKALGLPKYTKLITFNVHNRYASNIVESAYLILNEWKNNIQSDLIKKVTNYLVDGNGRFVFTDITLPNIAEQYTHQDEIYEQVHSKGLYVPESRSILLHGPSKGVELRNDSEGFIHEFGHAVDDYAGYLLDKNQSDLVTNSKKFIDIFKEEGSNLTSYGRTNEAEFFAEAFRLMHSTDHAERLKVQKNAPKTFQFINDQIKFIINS
BoNT F protease = inhibitors of Botulinum neurotoxin F light chain protease; Multiplex microsphere protease cleavage assay, flow cytometry; inhibition, % at 10 µM; 360,000 compounds, 0.22% hits; AID 588497; in the data active = inhibition above about 35%, passing the limit was not always enough; inconclusive = no clear call, values can overlap the other calls; also: plate controls were buffer without enzyme for full effect and enzyme alone for no effect
Autofluor counter = counter-screen for toxin protease inhibitors: compound fluorescence; compound autofluorescence counterscreen, microsphere flow cytometry; active compounds read high; fluorescence intensity (concentration not given with the values); 360,000 compounds, 3.1% hits; in the data active = fluorescence intensity above about 16000; inconclusive = no clear call, values can overlap the other calls
BoNT A protease = blocks Botulinum neurotoxin A light chain protease; multiplex microsphere protease substrate cleavage, flow cytometry; inhibition, % at 10 µM; 360,000 compounds, 0.17% hits; AID 588499; also: plate controls were buffer without enzyme for full effect and enzyme alone for no effect
Starred values were filed as active, the others as inactive. An excerpt weighted towards active compounds, which were near 3.5% of everything screened. Rule as the data show it, unless noted: active = inhibition above about 30%; inconclusive = no clear call, values can overlap the other calls; inactive = below that.

For CCc1c(C(=O)Nc2ccncc2)csc1C the results were Anthrax LF inh2 -7, BoNT F protease -2, Autofluor counter 23043* and BoNT A protease -1.
`COc1ccc(N2CCN(C(=O)c3ccc(-n4nc(C)cc4C)cc3)CC2)cc1` gave Anthrax LF inh2 -3, BoNT F protease -8, Autofluor counter 25032* and BoNT A protease -4.
COc1cccc(CNC(=O)Cn2nc(-c3ccc(Cl)cc3)ccc2=O)c1 was read as Anthrax LF inh2 -1, BoNT F protease -3, Autofluor counter 21110* and BoNT A protease -1.
Screening COc1ccc(CNCCc2ccccc2)cc1OCC(N)=O returned Anthrax LF inh2 0, BoNT F protease 3, Autofluor counter 20991* and BoNT A protease 4.
For O=C(c1ccccc1)c1ncc(C(F)(F)F)cc1Cl the results were Anthrax LF inh2 -2, BoNT F protease -5, Autofluor counter 20699* and BoNT A protease -2.
`CCn1cc(CN2CCCC(C(=O)Nc3cccc(-c4cc5ccccc5[nH]4)c3)C2)cn1` (stereo not drawn) gave Anthrax LF inh2 -1, BoNT F protease -8, Autofluor counter 6508 and BoNT A protease -3.
`CCOc1ccccc1C(=O)Nc1ccccc1C(N)=O` gave Anthrax LF inh2 -4, BoNT F protease 2, Autofluor counter 23043* and BoNT A protease inconclusive.
For Cc1cc(=O)n2ccccc2c1C#N the results were Anthrax LF inh2 1, BoNT F protease 4, Autofluor counter 22057* and BoNT A protease inconclusive.
Screening Cc1cc(=O)oc(C)c1C(=O)NCC1CCCO1 (stereo not drawn) returned Anthrax LF inh2 -6, BoNT F protease -3, Autofluor counter 9125 and BoNT A protease 0.
`CCOC(=O)c1ccccc1NC(=O)COC(=O)C(CCSC)NC(=O)COc1ccccc1` (stereo not drawn) gave Anthrax LF inh2 -1, BoNT F protease 2, Autofluor counter 6436 and BoNT A protease -4.
`N=c1c2c(-c3ccccc3)c(-c3ccccc3)n(Cc3ccccc3)c2ncn1CCO` gave Anthrax LF inh2 -1, BoNT F protease -1, Autofluor counter 22944* and BoNT A protease inconclusive.
Screening Cc1ccc(NC(=O)CSc2nnc(-c3ccncc3)n2C)cc1C returned Anthrax LF inh2 -3, BoNT F protease -6, Autofluor counter 20661* and BoNT A protease inconclusive.
COc1ccc(NC(=O)Cc2nnc(SCC(=O)Nc3ccc(F)cc3)n2C)cc1 was read as Anthrax LF inh2 6, BoNT F protease 6, Autofluor counter 3686 and BoNT A protease 1.
COC[C@H]1CCCN1[C@@H]1CS(=O)(=O)N[C@H]1COCc1ccccc1 was read as Anthrax LF inh2 -2, BoNT F protease 6, Autofluor counter 4574 and BoNT A protease 1.
`Cc1c(C(=O)N2CCCCC2)c(S(=O)(=O)N2c3ccccc3CC2C)c(C)n1C` (stereo not drawn) gave Anthrax LF inh2 3, BoNT F protease 0, Autofluor counter 5342 and BoNT A protease 1.
For COC(=O)CSc1nnc(C)n1-c1cccc(C#N)c1 the results were Anthrax LF inh2 -1, BoNT F protease -7, Autofluor counter 17539* and BoNT A protease -6.
CCCCn1c(O)c(C(CC)=NC(C)c2ccccc2)c(=O)[nH]c1=O (stereo not drawn) was read as Anthrax LF inh2 -1, BoNT F protease 6, Autofluor counter 10962 and BoNT A protease 1.
`CCC12CN3CCN(CC(C3)C1O)C2` (stereo not drawn) gave Anthrax LF inh2 -6, BoNT F protease -12, Autofluor counter 6215 and BoNT A protease -1.
Screening COc1ccc(CNCC(O)(c2ccc(Cl)cc2)c2ccc(Cl)cc2)cc1OC returned Anthrax LF inh2 -5, BoNT F protease -22, Autofluor counter 18261* and BoNT A protease -6.
Screening C=CCNC(=O)c1cc(-c2ccc(Br)cc2)on1 returned Anthrax LF inh2 1, BoNT F protease 0, Autofluor counter 22477* and BoNT A protease 0.
Screening CC1CCC(NC(=O)c2ccc(COc3ccccc3)o2)CC1 (stereo not drawn) returned Anthrax LF inh2 1, BoNT F protease -7, Autofluor counter inconclusive and BoNT A protease -1.
Screening CCC(=O)N1CCN(c2cc(N3CCCC3)c(F)cc2[N+](=O)[O-])CC1 returned Anthrax LF inh2 -2, BoNT F protease -1, Autofluor counter 3967 and BoNT A protease 0.
Screening COc1ccc(OC)c(S(=O)(=O)Nc2cc(C)on2)c1 returned Anthrax LF inh2 0, BoNT F protease -2, Autofluor counter 5467 and BoNT A protease -1.
CCCn1c(SC(C)C(=O)O)nc2ccccc21 (stereo not drawn) was read as Anthrax LF inh2 -2, BoNT F protease 4, Autofluor counter 21928* and BoNT A protease 2.
